Results on nine compounds are retold here after PubChem BioAssay (EPA / NIEHS).

Inconclusive results are not listed. Activity calls are given as the source filed them. Rule for the calls, unless noted: active = hit-call score of the fitted dose curve at least 0.9, where 1 is the maximum; inactive = score below 0.9.

Experiment [1] in a line: BSK_3C_TissueFactor: BioMAP Diversity Plus: 3C Assay for Tissue Factor Biomarker Activity (AID 2282997). Conditions: BioMAP 3C HUVEC, tissue factor biomarker readout; actives raise or lower the signal. An outline of the steps:
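Cells used were primary human umbilical vein endothelial cells. They were dosed with chemical, and after 24 h Tissue Factor was quantified by ELISA. Curves were fitted bidirectionally with DMSO as baseline.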

Experiment [2] in a line: BSK_3C_uPAR: BioMAP Diversity Plus: 3C Assay for Urokinase-type plasminogen activator receptor (uPAR) Biomarker Activity (AID 2282998). The following applies: BioMAP 3C HUVEC, uPAR biomarker ELISA; actives raise or lower the signal. In short, it runs like this:
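In this endothelial cell-based assay, human umbilical vein primary cells were treated with chemicals and harvested at 24 h. uPAR was quantified using ELISA, with gains or losses fitted relative to DMSO controls.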

A short description of experiment [3]: BSK_3C_VCAM1: BioMAP Diversity Plus: 3C Assay for Vascular cell adhesion molecule 1 (VCAM1) Biomarker Activity (AID 2282999). The following applies: BioMAP 3C HUVEC, VCAM1 ELISA, cytokine-stimulated; actives raise or lower the signal. In short, it runs like this: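 Vascular primary endothelium (human umbilical vein) was exposed to chemicals and assayed 24 h later. VCAM-1 levels came from ELISA, with DMSO serving as baseline for bidirectional fitting.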
On the technique in general: An ELISA detects its analyte on a solid surface through an enzyme-linked reagent.

Experiment [4] is described as follows: BSK_4H_Eotaxin3: BioMAP Diversity Plus: 4H Assay for Eotaxin 3 Biomarker Activity (AID 2283000).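 For outcome: CCL26 protein level quantified by ELISA in parallel with SRB cytotoxicity check.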 Conditions: primary human endothelial cells (HUVEC); actives raise or lower the signal. An outline of the steps:
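Endothelial primary cells (human umbilical vein) exposed to compound for 24 h. ELISA detection of Eotaxin-3.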

Read-out in experiment [5]: Intercellular Adhesion Molecule 1 (ICAM1), ICAM1 (gene 3383)
The experiment can be described thus: BSK_3C_ICAM1: BioMAP Diversity Plus: 3C Assay for Intercellular Adhesion Molecule 1 (ICAM1) Biomarker Activity (AID 2283003). The following applies: primary human endothelial cells (HUVEC); actives raise or lower the signal. In short, it runs like this: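 ELISA readout of ICAM1 in human umbilical vein endothelial cells in the 3C system, taken 24 h post-dose. Gain or loss of signal versus DMSO was fitted in both directions, with SRB total-protein staining run in parallel.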

The nature of experiment [6]: ATG_M_06_TRANS: Attagene TRANS-FACTORIAL HepG2 Assay for M06 Transcription Factor (Internal Marker) (AID 2282983; active = hit-call score of the fitted dose curve at least 0.9, where 1 is the maximum). The following applies: HepG2 Attagene TRANS M06 internal marker reporter. An outline of the steps:
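Human liver HepG2 cells bearing transiently transfected chimeric NR-GAL4 reporter units were treated with chemicals for 24 h. Total RNA was reverse-transcribed, reporter sequences amplified and labelled, then quantified by capillary electrophoresis. Activity was fitted upward relative to DMSO.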

Experiment [7] concerns the target Nuclear receptor subfamily 4 group A member 2 (Homo sapiens) (UniProt P43354). Put plainly: ATG_NURR1_TRANS: Attagene TRANS-FACTORIAL HepG2 Assay for human Nuclear Receptor Related Protein 1 (NURR1) (AID 2282985; active = hit-call score of the fitted dose curve at least 0.9, where 1 is the maximum). The following applies: HepG2 Attagene TRANS reporter, mRNA readout. An outline of the steps:
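Chimeric NR-Gal4 fusion activity measured in HepG2 after 24 h treatment. Reporter transcripts detected by RT-PCR and capillary electrophoresis fluorescence; positive-direction curve fitting against DMSO.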

The target in experiment [8] is Transcriptional activator Myb (Homo sapiens) (UniProt P10242). Put plainly: ATG_Myb_CIS: Attagene CIS-FACTORIAL HepG2 Assay for human Myeloblastosis (Myb) Proto-Oncogene Transcription Factor (AID 2282986). Conditions: HepG2 Attagene CIS-FACTORIAL Myb reporter transcription; actives raise or lower the signal. An outline of the steps: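 Transiently transfected HepG2 cells carrying a multiplexed cis-promoter reporter set report endogenous Myb activity after 24 h compound exposure. Reporter mRNA is read by RT-PCR with capillary electrophoresis of fluorescent products, fitted bidirectionally against DMSO.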
Sequence of Transcriptional activator Myb (Homo sapiens) (P10242 whole entry, looked up): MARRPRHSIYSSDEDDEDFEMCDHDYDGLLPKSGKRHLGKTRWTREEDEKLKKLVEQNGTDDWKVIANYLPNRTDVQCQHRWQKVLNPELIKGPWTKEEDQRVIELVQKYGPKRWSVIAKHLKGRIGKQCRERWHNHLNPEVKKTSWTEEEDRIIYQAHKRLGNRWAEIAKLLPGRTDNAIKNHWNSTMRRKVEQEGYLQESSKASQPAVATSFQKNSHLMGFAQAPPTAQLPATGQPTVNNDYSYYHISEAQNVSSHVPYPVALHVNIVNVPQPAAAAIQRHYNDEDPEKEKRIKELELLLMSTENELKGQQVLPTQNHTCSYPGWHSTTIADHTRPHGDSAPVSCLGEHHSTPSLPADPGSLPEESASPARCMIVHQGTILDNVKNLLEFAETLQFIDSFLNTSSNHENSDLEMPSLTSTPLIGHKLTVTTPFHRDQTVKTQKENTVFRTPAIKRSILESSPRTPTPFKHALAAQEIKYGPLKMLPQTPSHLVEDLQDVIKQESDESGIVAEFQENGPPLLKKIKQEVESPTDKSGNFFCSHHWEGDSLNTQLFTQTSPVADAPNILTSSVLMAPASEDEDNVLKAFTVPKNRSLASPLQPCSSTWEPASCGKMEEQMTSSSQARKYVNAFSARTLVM

Experiment [9] addresses Nuclear respiratory factor 1 (Homo sapiens) (UniProt Q16656). Put plainly: ATG_NRF1_CIS: Attagene CIS-FACTORIAL HepG2 Assay for human Nuclear Respiratory Factor 1 (NRF1) Orphan Gene (AID 2282987). The following applies: HepG2 NRF1 cis-element reporter, Attagene multiplex; actives raise or lower the signal. In short, it runs like this:
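HepG2 cells transiently transfected with multiple cis-regulated reporter units, exposed 24 h. Reporter mRNAs measured by RT-PCR, fluorescent labelling, HpaI digestion and capillary electrophoresis; bidirectional fitting against DMSO.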

Experiment [10] in a line: ATG_NFI_CIS: Attagene CIS-FACTORIAL HepG2 Assay for human Nuclear Factor I (NFI) (AID 2282989). The following applies: HepG2 cis-regulatory reporter, NFI response element transcription; actives raise or lower the signal. In short, it runs like this: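 Transfected HepG2 liver cells, exposed 24 h, supplied total RNA for oligo(dT) reverse transcription and reporter-specific PCR. Labelled, HpaI-cut fragments were sized by capillary electrophoresis; DMSO set the baseline for bidirectional fitting.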

The target of experiment [11] is Myc proto-oncogene protein (Homo sapiens) (UniProt P01106). Put plainly: ATG_Myc_CIS: Attagene CIS-FACTORIAL HepG2 Assay for human Myelocytomatosis (Myc) Proto-Oncogene Transcription Factor (AID 2282990). The following applies: HepG2, Attagene cis-reporter transcription factor activity; actives raise or lower the signal. An outline of the steps:
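Multiplexed cis-reporter transcription in HepG2 cells after 24 h chemical treatment. Reporter mRNA measured by RT-PCR and capillary electrophoresis fluorescence; activity fitted bidirectionally against DMSO control.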

Experiment [12] is described as follows: ATG_NF_kB_CIS: Attagene CIS-FACTORIAL HepG2 Assay for human Nuclear Factor Kappa B (NF-kB) (AID 2282991). The following applies: HepG2 Attagene cis-factorial NF-kB reporter mRNA; actives raise or lower the signal. In short, it runs like this: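 HepG2 cells transfected with cis-promoter-driven reporter units, so endogenous transcription factor activity is measured. Reporter mRNA quantified 24 h after dosing by RT-PCR and capillary electrophoresis, with bidirectional fitting against DMSO.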

A short description of experiment [13]: ATG_NRF2_ARE_CIS: Attagene CIS-FACTORIAL HepG2 Assay for human Nuclear Factor Erythroid 2 Related Factor 2 (NFR2) response to Antioxidant Response Elements (ARE) (AID 2282992). The following applies: HepG2 Attagene ARE/NRF2 reporter, transcription factor activity; actives raise or lower the signal. In short, it runs like this:
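Readout: reporter mRNA quantified by RT-PCR plus FAM-labelled primer extension, HpaI digestion and capillary electrophoresis, 24 h after dosing transfected HepG2 cells. Gain or loss of signal is fitted bidirectionally against DMSO baseline.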

The target in experiment [14] is Cellular tumor antigen p53 (Homo sapiens) (UniProt P04637). Put plainly: ATG_p53_CIS: Attagene CIS-FACTORIAL HepG2 Assay for human p53 Transcription Factor (AID 2282994). Conditions: HepG2 p53 cis-element reporter, Attagene mRNA; actives raise or lower the signal. In short, it runs like this:
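Read-out: reporter mRNA by RT-PCR plus capillary electrophoresis with fluorescence detection. Human HepG2 liver cells carried transfected multi-reporter cis-element constructs, dosed 24 h. Gain or loss of signal fitted bidirectionally against DMSO control.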

The target of experiment [15] is human Peroxisome Proliferator-activated Receptor delta (PPARd), PPARD (gene 5467) (UniProt Q03181). The experiment can be described thus: ATG_PPARd_TRANS: Attagene TRANS-FACTORIAL HepG2 Assay for human Peroxisome Proliferator-activated Receptor delta (PPARd) (AID 2283002; active = hit-call score of the fitted dose curve at least 0.9, where 1 is the maximum). An outline of the steps: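 Multiplexed trans-activation format: HepG2 liver cells expressing exogenous NR-Gal4 chimeras and GAL4-UAS reporters were exposed for 24 h. Reporter mRNA was detected by RT-PCR with capillary electrophoresis fluorescence; activity fitted as gain of signal relative to DMSO.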
Sequence of human Peroxisome Proliferator-activated Receptor delta (PPARd), PPARD (gene 5467) (Q03181 whole entry, looked up, the tested form may be a part): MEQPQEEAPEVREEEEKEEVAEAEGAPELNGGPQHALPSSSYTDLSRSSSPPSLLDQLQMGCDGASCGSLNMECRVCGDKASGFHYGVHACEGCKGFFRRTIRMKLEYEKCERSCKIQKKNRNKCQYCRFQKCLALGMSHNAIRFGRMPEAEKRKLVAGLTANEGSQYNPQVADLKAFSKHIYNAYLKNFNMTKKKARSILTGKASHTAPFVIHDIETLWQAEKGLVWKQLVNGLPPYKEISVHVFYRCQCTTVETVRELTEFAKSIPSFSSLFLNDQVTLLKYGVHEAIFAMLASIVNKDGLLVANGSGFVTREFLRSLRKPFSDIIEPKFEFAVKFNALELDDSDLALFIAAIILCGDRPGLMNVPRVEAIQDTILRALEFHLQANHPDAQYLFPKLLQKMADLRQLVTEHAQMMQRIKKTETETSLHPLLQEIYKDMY

Experiment [16] in a line: ATG_M_32_TRANS: Attagene TRANS-FACTORIAL HepG2 Assay for M32 Transcription Factor (Internal Marker) (AID 2282984; active = hit-call score of the fitted dose curve at least 0.9, where 1 is the maximum;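 note: transcript level of a background control reporter unit measured by RT-PCR and capillary electrophoresis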). The following applies: HepG2 Attagene TRANS M32 internal marker reporter. An outline of the steps:
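After 24 h dosing of transfected HepG2 cells, total RNA was reverse-transcribed, reporter sequences PCR-amplified, 6-FAM labelled by primer extension and HpaI-digested before capillary electrophoresis. Signal increase over DMSO was fitted.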

A short description of experiment [17]: ATG_Oct_MLP_CIS: Attagene CIS-FACTORIAL HepG2 Assay for human Octamer-Binding Transcription Factor (Oct) (AID 2282993). The following applies: HepG2 Attagene cis-factorial Oct reporter, mRNA; actives raise or lower the signal. In short, it runs like this:
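Using HepG2 cells bearing transfected cis-reporter constructs, mRNA induction was read after 24 h by fluorescent RT-PCR and capillary electrophoresis, with DMSO defining baseline for gain- or loss-of-signal fits.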

The target of experiment [18] is human Peroxisome Proliferator-activated Receptor alpha (PPARa), PPARA (gene 5465) (UniProt Q07869). Put plainly: ATG_PPARa_TRANS: Attagene TRANS-FACTORIAL HepG2 Assay for human Peroxisome Proliferator-activated Receptor alpha (PPARa) (AID 2283001; active = hit-call score of the fitted dose curve at least 0.9, where 1 is the maximum). In short, it runs like this: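 Cells (HepG2) are transfected with multiple reporter transcription units, exposed to chemical for 24 h, then total RNA is reverse-transcribed and amplified. Labelled products are quantified by capillary electrophoresis; induction is referenced to DMSO.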
Sequence of human Peroxisome Proliferator-activated Receptor alpha (PPARa), PPARA (gene 5465) (Q07869 whole entry, looked up): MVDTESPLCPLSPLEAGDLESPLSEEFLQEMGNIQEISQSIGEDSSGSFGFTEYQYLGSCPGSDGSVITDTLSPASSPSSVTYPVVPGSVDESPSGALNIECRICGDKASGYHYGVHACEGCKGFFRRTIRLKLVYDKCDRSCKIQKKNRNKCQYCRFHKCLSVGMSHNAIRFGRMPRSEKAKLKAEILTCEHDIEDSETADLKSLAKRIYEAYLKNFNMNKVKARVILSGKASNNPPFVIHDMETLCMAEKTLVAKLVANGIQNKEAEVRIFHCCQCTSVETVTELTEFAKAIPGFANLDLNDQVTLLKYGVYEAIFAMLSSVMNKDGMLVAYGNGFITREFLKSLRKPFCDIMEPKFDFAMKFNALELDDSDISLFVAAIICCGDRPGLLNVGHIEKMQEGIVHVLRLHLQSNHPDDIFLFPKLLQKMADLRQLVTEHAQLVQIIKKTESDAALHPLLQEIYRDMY

Sequence of Cellular tumor antigen p53 (Homo sapiens) (P04637 whole entry, looked up): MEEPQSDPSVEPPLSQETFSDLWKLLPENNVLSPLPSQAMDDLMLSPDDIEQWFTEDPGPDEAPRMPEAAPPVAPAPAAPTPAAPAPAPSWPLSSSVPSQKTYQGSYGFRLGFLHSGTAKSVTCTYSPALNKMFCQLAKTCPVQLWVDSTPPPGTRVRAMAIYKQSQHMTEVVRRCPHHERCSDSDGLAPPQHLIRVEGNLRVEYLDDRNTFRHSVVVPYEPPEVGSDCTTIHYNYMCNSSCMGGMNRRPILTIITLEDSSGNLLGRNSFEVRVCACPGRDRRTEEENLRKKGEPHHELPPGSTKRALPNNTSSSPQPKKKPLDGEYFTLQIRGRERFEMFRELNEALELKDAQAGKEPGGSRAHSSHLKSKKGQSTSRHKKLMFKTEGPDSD
Sequence of Nuclear respiratory factor 1 (Homo sapiens) (Q16656 whole entry, looked up): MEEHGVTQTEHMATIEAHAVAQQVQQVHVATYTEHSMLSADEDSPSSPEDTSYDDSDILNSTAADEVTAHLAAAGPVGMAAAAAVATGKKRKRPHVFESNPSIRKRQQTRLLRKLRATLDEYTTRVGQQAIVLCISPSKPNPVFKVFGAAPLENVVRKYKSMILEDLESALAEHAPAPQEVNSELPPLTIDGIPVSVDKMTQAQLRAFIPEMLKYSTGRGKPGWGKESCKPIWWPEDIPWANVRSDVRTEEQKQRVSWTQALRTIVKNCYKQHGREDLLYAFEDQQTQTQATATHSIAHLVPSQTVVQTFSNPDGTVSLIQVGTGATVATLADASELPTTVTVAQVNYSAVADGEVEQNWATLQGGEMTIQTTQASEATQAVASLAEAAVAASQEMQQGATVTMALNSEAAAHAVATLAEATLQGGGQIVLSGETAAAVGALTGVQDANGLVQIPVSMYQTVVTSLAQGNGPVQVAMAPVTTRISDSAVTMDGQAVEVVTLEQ
Sequence of Myc proto-oncogene protein (Homo sapiens) (P01106 whole entry, looked up): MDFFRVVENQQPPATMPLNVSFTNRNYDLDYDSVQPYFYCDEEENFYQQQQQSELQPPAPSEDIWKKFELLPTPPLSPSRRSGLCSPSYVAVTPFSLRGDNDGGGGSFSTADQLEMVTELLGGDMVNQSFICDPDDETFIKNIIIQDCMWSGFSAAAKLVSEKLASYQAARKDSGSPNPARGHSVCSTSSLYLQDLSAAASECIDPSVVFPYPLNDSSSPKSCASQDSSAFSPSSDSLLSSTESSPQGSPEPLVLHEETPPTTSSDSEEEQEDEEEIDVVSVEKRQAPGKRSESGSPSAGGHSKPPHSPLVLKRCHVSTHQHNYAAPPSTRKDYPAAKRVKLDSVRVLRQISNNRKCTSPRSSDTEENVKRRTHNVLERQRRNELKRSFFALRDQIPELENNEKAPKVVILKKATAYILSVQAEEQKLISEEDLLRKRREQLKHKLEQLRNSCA
Sequence of Nuclear receptor subfamily 4 group A member 2 (Homo sapiens) (P43354 whole entry, looked up, the tested form may be a part): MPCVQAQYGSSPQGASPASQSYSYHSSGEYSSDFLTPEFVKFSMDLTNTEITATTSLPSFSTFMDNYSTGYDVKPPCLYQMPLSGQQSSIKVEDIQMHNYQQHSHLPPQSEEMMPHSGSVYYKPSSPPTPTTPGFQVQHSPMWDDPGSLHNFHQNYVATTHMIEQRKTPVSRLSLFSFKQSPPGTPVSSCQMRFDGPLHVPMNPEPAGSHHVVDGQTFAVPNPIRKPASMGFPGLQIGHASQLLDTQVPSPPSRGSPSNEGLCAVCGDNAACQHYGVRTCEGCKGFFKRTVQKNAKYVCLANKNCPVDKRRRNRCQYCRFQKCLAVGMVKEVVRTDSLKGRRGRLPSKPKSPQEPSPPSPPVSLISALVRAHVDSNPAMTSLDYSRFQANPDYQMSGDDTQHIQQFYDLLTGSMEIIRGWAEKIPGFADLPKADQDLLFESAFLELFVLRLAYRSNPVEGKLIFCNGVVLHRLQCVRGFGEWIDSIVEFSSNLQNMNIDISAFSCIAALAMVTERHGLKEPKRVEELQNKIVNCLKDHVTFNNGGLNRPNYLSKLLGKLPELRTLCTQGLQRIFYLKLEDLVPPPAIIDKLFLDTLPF

With `O=C(O)CCC(F)(C(F)(F)F)C(F)(F)F`, the outcome in experiment [1], in [2], in experiment [3], in experiment [4] and in [5] was inactive.
Take `CC(C)(c1ccccc1)c1ccc(O)c(C(C)(C)c2ccccc2)c1`: the compound was classed as inactive in experiment [6], in [7], in experiment [8], in experiment [11], in experiment [14] and in [15]. The AC50 (usually the concentration giving half of the maximal activity seen) in experiment [9] is 6.39 µM (active); in experiment [10], 8.31 µM (active); in experiment [12], 8.81 µM (active); in experiment [13], 7.97 µM (active); in experiment [1], 11.7 µM (active); in experiment [2], 9.74 µM (active). The AC50 in experiment [3] was 9.15 µM (active); in experiment [4], 9.16 µM (active).
For `CC(C)c1ccc(CO)cc1`, the compound was classed as inactive in [6], in [16], in [8], in [9], in experiment [10] and in experiment [11]. The call in [12], in [17], in [14], in experiment [1], in experiment [2] and in [4] was inactive. Further, the compound was classed as inactive in experiment [18] and in experiment [15].
With `O=C1CCCN1`, the compound was called inactive in [6], in experiment [8], in experiment [9], in experiment [10], in experiment [11] and in [12]. Also, the compound was called inactive in [13], in [17] and in experiment [15].
As to `O=C(CCl)CCl`, the call in experiment [6], in experiment [7], in experiment [8], in experiment [10], in [11] and in experiment [18] was inactive. In addition, the AC50 was 56 µM (active) in [9]; 33.4 µM (active) in experiment [12]; 8.44 µM (active) in [13]; 26.1 µM (active) in experiment [17]; 58.6 µM (active) in [14].
`CC(C)(c1ccc(OCC2CO2)cc1)c1ccc(OCC2CO2)cc1` (stereo unspecified): the outcome in [16], in experiment [7], in experiment [8], in [9], in [10] and in experiment [11] was inactive. Moreover, the outcome in experiment [12] was inactive. In addition, in [14], the AC50 was 56.2 µM (active).
As to `C=CC#N`, the compound was called inactive in experiment [16], in experiment [7], in experiment [8], in experiment [9], in experiment [10] and in [11]. Also, the call in experiment [12], in [17], in experiment [14] and in [18] was inactive. Also, the AC50 in experiment [13] is 119 µM (active).
Take `CC(C)(OO)c1ccccc1`: the compound was called inactive in experiment [16], in experiment [8], in [9], in experiment [10], in [11] and in experiment [12]. Besides, the compound was called inactive in [13], in experiment [17], in [14], in experiment [1], in experiment [2] and in experiment [4]. In addition, the call in [18], in experiment [15] and in experiment [5] was inactive.
Take `CCN1CCC2(CC1)COc1cc3c(cc12)N(C(=O)c1ccc(-c2ccc(-c4nnc(C)o4)cc2C)cc1)CC3`: the outcome in experiment [16], in experiment [8], in experiment [9], in [10], in [11] and in [12] was inactive. Further, the compound was called inactive in [14], in experiment [18] and in experiment [15]. The AC50 in experiment [13] was 5.17 µM (active); in experiment [1] it was 13.2 µM (active); in [2], 9.27 µM (active); in [3], 26.9 µM (active); in experiment [4] it was 24.1 µM (active).
